Drawing on ChEMBL document CHEMBL4513216, “Probing the Open Global Health Chemical Diversity Library for Multistage-Active Starting Points for Next-Generation Antimalarials” (ACS Infect Dis, 2020), this text covers INHIBITION for 68 compounds.

About 2,700 (4%) of roughly 68,000 compounds showed an effect of 50% or more. Shown is part of a subset that was picked to be rich in strong results.

The test system of this assay is Plasmodium berghei. The assay can be described thus: Screen against P. berghei liver stage (PbLuc), transformed with Luciferase, at 2uM. It counts as functional, HepG2. As to conditions: tested at 2 uM.
Consider `Cn1nc2c(cc1=O)CN(Cc1nnc(-c3ccco3)o1)CC2`, for which the INHIBITION is -32.49%. The figure for `CN(C)C(=O)COCC1CN(Cc2ccsc2)Cc2nccn2C1` (stereo not drawn) is 15.44%; for `Cc1noc(C(C)C)c1C(=O)NCCN1CCCCCC1=O` it is 60.21%. The figure for `CS(=O)(=O)NCCCNC(=O)c1cccc(-n2cccc2)c1` is 30.31%. Turning to `Cc1nccn1C1CCCN(C(=O)c2ccc(N(C)C)nn2)C1` (stereo not drawn), the INHIBITION came out at 19.35%. Regarding `Clc1cccc(N[C@H]2CCCN[C@H]2Cc2ccccc2)c1`, the INHIBITION was -34.37%. On to `CCN(CC)S(=O)(=O)N1C[C@@H](O)[C@H](Oc2cccc(F)c2)C1`, for which the INHIBITION was found to be 16.01%.

`CO[C@H]1COCCN(C(=O)c2cc(C)oc2C(F)(F)F)C1`: the INHIBITION amounted to 35.89%. The figure for `CCN(CC)C(=O)c1ccn(COc2ccc(F)cc2)n1` is 17.7%; for `CN(C)CCN1CCO[C@H]2CCN(C(=O)c3cccs3)CC[C@@H]21` it is 33.11%.

In the case of `CC(NC(=O)NCc1cccnc1N(C)C)c1cccs1` (stereo not drawn), the INHIBITION turned out to be 51.31%.

As for `CCCn1ncc(C2CC(=O)NCc3nc4sc(C)cn4c32)c1C` (stereo not drawn), the INHIBITION is 55.36%. As to `CCn1cc(CN2CCCC(c3[nH]ncc3-c3ccc(C)cc3)C2)cn1` (stereo not drawn), the INHIBITION was -20.72%. The figure for `Cc1cnn(CC2CN(CC(=O)N(C)Cc3ccsc3)CCO2)c1` (stereo not drawn) is 47.84%. The figure for `Nc1ccc(C(=O)N2CCC(Oc3cccc(C(F)(F)F)c3)CC2)cn1` is 17.2%. The figure for `COc1ccc(CNC(=O)NC(C)(CO)C2CC2)c(C(F)(F)F)c1` (stereo not drawn) is -16.93%; for `Cc1cc(NC(=O)CN2CCCC2c2noc(C3CC3)n2)n(C)n1` (stereo not drawn) it is -30.39%. Take `CC(C)(C)c1cnc(CN2CCC[C@H]2CO)o1`: the INHIBITION turned out to be 56.72%. As to `Cc1ncoc1C(=O)N1CCOC(CC2CCCCC2)C1` (stereo not drawn), the INHIBITION is recorded as -78.64%. In the case of `CSc1ccc(NCC(=O)NCC(=O)N2CCCC2)cc1F` it was -30.18%. The figure for `CCn1cc(NC(=O)CN2CCC(Oc3ccccc3C)CC2)c(C)n1` is 45.49%; for `Cn1c(=O)c2c(n3ncnc13)NC(=O)CC2c1ccc(F)cc1` (stereo not drawn) it is 53.55%. In the case of `CCC1CN(c2nnc(C)c(C)c2C#N)CCO1` (stereo not drawn) it was 11.18%; in that of `O=S(=O)(c1cccnc1)N1C[C@H]2CC[C@@H](C1)N(Cc1ccccc1)C2`, -11.31%; in that of `CCCc1cc(=O)[nH]c(SCc2ccccn2)n1`, 4.95%. In the case of `CCNC(=O)N(C)C(c1cccc(F)c1)c1ccccn1` (stereo not drawn), the INHIBITION came out at 51.21%. In the case of `Cc1ccoc1C(=O)N1C[C@@H]2[C@@H](C1)OCC(=O)N2Cc1cccnc1` it was -2.91%. In the case of `Cc1cc(=O)n2ncnc2n1CC(O)c1ccccc1Cl` (stereo not drawn) it was 5.36%. In the case of `COc1cccc(Cn2cc(N3C(=O)[C@H]4CCCC[C@H]4C3=O)cn2)c1` it was -3.8%; in that of `Cn1cc(CN2CCn3cc(CNC(=O)c4cccn4C)nc3C2)cn1`, 16.22%; in that of `COc1ccc2c(c1)CCCC2CC(=O)O` (stereo not drawn), -36.72%. Take `CC(C)NC(=O)CNC(C)c1c(F)cccc1Cl` (stereo not drawn): the INHIBITION is 5.34%. In the case of `Fc1cccc(NCc2ncc[nH]2)c1` it was 51.08%. `OCCc1ccccc1-n1ccnc1-c1cn(C2CCNCC2)nn1`: the INHIBITION was 5.78%. In the case of `CC(C)n1ccnc1CN1CCCN(C(=O)CC2CCCO2)CC1` (stereo not drawn) it was 33.82%; in that of `c1ccc(Cn2cc3c(n2)C(CNCC2CCOCC2)OCC3)nc1` (stereo not drawn), 26.66%; in that of `CC(C)c1cc(C(=O)N2C[C@@H]3CC[C@H]2CN(Cc2cscn2)C3)no1`, 22.89%. For `Cc1nc(CO[C@@H]2CN(Cc3cccs3)[C@@H]3COC[C@@H]32)cs1`, the INHIBITION is recorded as 26.01%. On to `CSCCC(=O)N1CCCN(c2ccccc2C)CC1`, for which the INHIBITION is 0.31%. Regarding `COc1ccc(OCC2CCCN(Cc3ccncc3)C2)cc1` (stereo not drawn), the INHIBITION amounted to -1.29%. In the case of `COCC(=O)N1CCC(Oc2cccc(C)c2)CC1` it was 58.53%; in that of `Cc1ccc(NC2CCN(C(=O)Cc3ccc(C)s3)CC2)nn1`, -19.35%. As to `N#Cc1ccc(C(=O)N2CC(c3nc(-c4ncccn4)no3)C2)cc1`, the INHIBITION is reported as 11.43%.

With `Cc1ccc(-n2nnc(C(=O)O)c2C)c(C)c1`, the INHIBITION was -2.64%. For the compound `CCCNC(=O)c1nn(CC)cc1Cl`, the INHIBITION stood at -40.28%.

As for `O=C(O)c1c(Cl)ncn1-c1ccccc1`, the INHIBITION is on record as 19.33%.

Regarding `NC(=O)CN1C(=O)CO[C@H]2CN(Cc3ccc(Cl)cc3)C[C@H]21`, the INHIBITION was determined as 58.4%. The figure for `CC(=O)N[C@@H]1CN(C(=O)c2cc(C)oc2C)C[C@H]1c1ccc(C)o1` is -29.82%.

Regarding `CNC(=O)Cc1ccc(NC(=O)NCC(C)c2ncc(C)s2)cc1` (stereo not drawn), the INHIBITION is 50.59%.

Take `Cc1nc(CN2CCCC(NCCCc3ccccc3)C2)no1` (stereo not drawn): the INHIBITION turned out to be -6.4%. As for `CNC(=O)C(C)CN(C)C(=O)Nc1cc(F)cc(Br)c1` (stereo not drawn), the INHIBITION is -0.47%. As for `Cc1cccc(CN2CCC3(CCN(c4ccccn4)C3)C2=O)c1` (stereo not drawn), the INHIBITION is on record as 17.39%. As to `CN(C)c1ncccc1CNC(=O)N1CCCC1c1ccsc1` (stereo not drawn), the INHIBITION was 43.93%.

Regarding `O=c1[nH]c2ccccc2c2c1CCO2`, the INHIBITION turned out to be -66.7%. The figure for `CC(C)[C@@H]1CN(C(=O)C2(c3ccccc3)CCN(C)CC2)C[C@H]1C(=O)O` is 31.51%; for `Cc1ccc(C2COCCN2C(=O)c2cccc(N(C)C)c2)o1` (stereo not drawn) it is 43.34%. In the case of `CN(CC(=O)NCc1cc2ccccc2o1)S(C)(=O)=O` it was -3.17%; in that of `O=C(NCCCO)Nc1cccc(Cl)c1F`, -5.28%; in that of `OCCN1CC2(CCN(c3ccccc3)C2)C1`, -55.62%. In the case of `CC(C#N)NS(=O)(=O)c1cccc(C(C)C)c1` (stereo not drawn) it was 69.67%. Take `CCC(=O)Nc1ccc(C(C)NC(=O)COC)cc1` (stereo not drawn): the INHIBITION was determined as -64.67%. As to `Cn1ccnc1CN1CCC(CNS(=O)(=O)c2cccnc2)C1` (stereo not drawn), the INHIBITION is on record as -43.75%. As to `CC(=O)NCCc1ccc(S(=O)(=O)N(C)C(C)C(C)(C)C)s1` (stereo not drawn), the INHIBITION is given as 32.1%. In the case of `NC(=O)CC1CCN(CC(O)c2ccc(Br)cc2)CC1` (stereo not drawn) it was -58.06%; in that of `Cc1ccc(-c2cc(C)nc(C3CCCN3S(C)(=O)=O)n2)cc1` (stereo not drawn), 16.87%. Take `Cc1cc(C)n(NC(=O)c2ccc(Cl)cc2Cl)c(=O)c1`: the INHIBITION is reported as -3.05%. The figure for `CC[C@@H]1N(Cc2ccsc2)CCC[C@]12CCC(=O)N2C` is 62.46%; for `CN(C)CC1(O)CCCN(c2noc(-c3ccccc3)n2)CC1` (stereo not drawn) it is 12.55%.
